# SARS PLpro yeast – blocks SARS-CoV papain-like protease in a yeast assay | 0.19% of 330,000 active | AID 485353 | Potency, µM (top dose mostly 32.9 µM), for the others: at the highest dose activity, positive = growth rescue, most hits filed as activators | S. cerevisiae expressing SARS-CoV PLpro, growth rescue; calls by dose curve; note: 0% is about no effect; nearly all actives have a fitted effect of over 55% in size
# Pf growth 48h – inhibits P. falciparum growth in the first generation, 48 h; Potency, µM (doses to about 28.7 µM), for the others: top-dose activity change, negative = inhibition, usual class: inhibitors; P. falciparum luciferase growth in erythrocytes, 48 h; 5.9% of 310,000 active; note: % is set by controls: 0 for no effect and ±100 for the full control effect
#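 Compounds are pin-transferred into medium, infected erythrocytes (2% hematocrit, 0.1% parasitemia final) are added, and plates sit one parasite generation at 37 C in 5% CO2. Detection reagent is then added and luminescence measured.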
# NS1 function inh – inhibitors of influenza NS1 protein function; Potency, µM (titrated, usually from 46.1 µM), inactives show at the highest dose activity, positive = more growth; 0.4% of 270,000 active; calls by dose curve; note: actives are rising curves; nearly all actives have a fitted effect of over 50% in size
#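 Recovery from NS1-induced slow growth read by OD600 in budding yeast switched to galactose assay medium (pH 6.0, -URA) at 1:100 dilution. Compound 23 nl per well; the matching strain lacking NS1 serves as control.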
# Pf growth 96h – inhibits malaria parasite growth, 96 h; 6.9% of 320,000 active; P. falciparum luciferase reporter growth, 96 h; Potency, µM (series often up to 28.7 µM), for the others: top-dose activity change, negative = inhibition, usual class: inhibitors; note: % is set by controls: 0 for no effect and ±100 for the full control effect
#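 Cell-based qHTS: luciferase-tagged P. falciparum in erythrocytes (2% hematocrit, 0.05% parasitemia final) incubated with compounds for 96 hours, 37 C, 5% CO2; luciferase detection reagent then added and luminescence measured.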
# HCV inh – inhibitors of hepatitis C virus infection; Huh7.5.1 HCVcc-Cre infection, luciferase reporter, 44 h; Potency, µM (doses to about 41.8 µM), inactives show at the top dose activity change, negative = inhibition, most hits filed as inhibitors; 3.4% of 340,000 active; note: % is set by controls: 0 for no effect and ±100 for the full control effect
#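 A cell-based infection assay in which seeded cells (1,000 per well) receive test compound after 4 h, are inoculated with HCVcc-Cre at approximately 0.5 moi, and are incubated 44 h before luminescence detection.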
# AMA1 RON2 block – inhibitors of Plasmodium falciparum AMA1-RON2 interaction | Potency, µM (doses to about 58.2 µM), for the others: at the top dose activity change, negative = inhibition, most hits filed as inhibitors | 0.2% of 360,000 active | AlphaScreen AMA1-biotinylated RON2 peptide binding;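 note: 0% = vehicle wells and -100% = peptide control; nearly all actives have a fitted effect of over 45% in size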
#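 AMA1 (3D7) with his tag at 25 nM final met compounds first, then biotinylated RON2 peptide at 25 nM; detection used donor plus acceptor beads, 10 µg/mL apiece, read by AlphaScreen after 30 min at room temperature.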
# Starred values were filed as active, the others as inactive; ? = inconclusive; nt = no result given; [ ] = remark or other dose. In the library only some 12% were active in any assay of this set; here they are far more common. Unless noted, calls come from the whole dose curve; as a rule, active = well fitted curve in the direction sought with a large enough effect; inconclusive = small, poorly fitted or top-dose-only effect, or another doubt; inactive = no such curve, though single readings can be large; an effect the other way counts as inactive or inconclusive. Potency is the fitted concentration of half-maximal effect.
SMILES,SARS PLpro yeast,Pf growth 48h,NS1 function inh,Pf growth 96h,HCV inh,AMA1 RON2 block
CC(=O)c1c(C)[nH]c(C(=O)NCc2ccco2)c1C,3%,0%,3%,14%,-2%,1%
CC(=O)Nc1ccc(NC(=O)[C@@H](NC(=O)N2C[C@H]3C[C@@H](C2)c2cccc(=O)n2C3)C(C)C)cc1,3%,45%,-7%,66%,20%,-10%
CCOC(=O)c1cccc(NC(=O)Nc2cc(OC)ccc2OC)c1,-3%,16%,-38%,nt,16µM*,-18%
O=C(Nc1ccccn1)C1CCN(C(=O)Nc2ccccc2)CC1,-2%,11%,nt,5%,-7%,-4%
CCO[C@H]1OC(C(=O)NCc2nc3ccccc3[nH]2)=C[C@@H](c2csc3ccccc23)[C@@H]1CCCO,0%,10µM*,0%,10µM*,1µM*,20%
CCCCN(CC)CCCNC(=S)Nc1ccc2nc(N3CCN(CC)CC3)cc(C)c2c1,3%,2.9µM*,-7%,43%,?,-4%
CC(OCC(O)CN(C)CCOc1ccccc1)c1ccc(Cl)cc1 (stereo unspecified),-5%,?,1%,12µM*,-16%,-22%
CN(C)Cc1ccc(O)c(CCc2ccccc2)n1,18%,5.2µM*,-2%,7%,-6%,-9%
Cc1cccc(C)c1NC(=O)CSc1nnc(C2CCCCC2)o1,5%,6%,-15%,?,15%,-2%
CC(C)Cc1nnc(NC(=O)CN2C(=O)NC3(CCCC3)C2=O)s1,-5%,2%,nt,14%,5%,-20%
O=C(NCC(c1ccco1)N1CCN(c2ccccc2F)CC1)OCc1ccccc1 (stereo unspecified),-27%,?,-53%,?,11%,-1%
CCOc1ccccc1CNC(=O)c1ccc(NC(=O)C2=C(C)OCCS2)cc1,-4%,?,6%,6.6µM*,?,-16%
O=S1(=O)N=C(Nc2ccc(O)c(CN3CCCCC3)c2)c2ccccc21,3%,1.5µM*,2%,?,16%,1%
COc1cc(OC)cc(-c2c(-c3ccc(C(C)=O)cc3)c3cc(-c4cccc5[nH]ccc45)ccc3n2C)c1,2%,nt,nt,nt,?,-5%
COc1ccc2nc(NC(=O)CNS(=O)(=O)c3cccs3)sc2c1,5%,nt,-1%,-29%,0%,0%
O=c1c2c(-c3cccc([N+](=O)[O-])c3)ccnc2[nH]n1-c1ccccc1,1%,14%,-2%,0%,21%,0%
C/C(=N\NC(=O)CCc1c[nH]c2ccccc12)c1cccc([N+](=O)[O-])c1,17%,30%,6%,23%,?,?
COc1ccccc1NC(=O)N(Cc1ccco1)Cc1cc2cccc(C)c2[nH]c1=O,-4%,?,5%,13µM*,-28%,-13%
CCOC(=O)c1sc(NC(=S)NC(=O)C2CCCC2)cc1C,-25%,?,8%,9.3µM*,?,-5%
Cc1cccc2sc(NC(=O)C3CCN(C(=O)c4ccco4)CC3)nc12,-3%,-20%,2%,15µM*,11µM*,13%
CCCS(=O)(=O)c1nc(S(=O)(=O)c2ccc(C)cc2)c(N2CCOCC2)s1,4%,12µM*,-1%,-23%,-3%,-4%
COc1ccc(C2/C=C\CN(C(=O)C3CC3)CC(=O)N2Cc2ccc(F)cc2)cc1 (stereo unspecified),-3%,35%,?,54%,-1%,1%
COc1ccc(NC(=O)c2ccc(-c3ccccc3)cc2)cc1NS(=O)(=O)c1ccc(F)cc1,-7%,?,7%,?,4µM*,-6%
